Reference: PubChem BioAssay (NCI)
About 83,000 compounds went through this panel and 20% of them were active in at least one assay; those are over-represented in the sample as a whole.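 48-hour exposure, single concentration, 96-well plates; percent growth endpoint where 0 means no net growth. Active: below 10.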 Values without a mark were called inactive. Calls of active or inactive are those of the source.

What was measured:
Test in all cases: NCI-60 one-dose screen, 48 h (100 = growth as untreated, 0 = no growth, -100 = all killed)
Conditions in all cases: 10 µM
RPMI-8226 leukemia = system: RPMI-8226 leukemia
OVCAR-8 ovarian = system: OVCAR-8 ovarian
OVCAR-5 ovarian = system: OVCAR-5 ovarian
OVCAR-4 ovarian = system: OVCAR-4 ovarian
SK-OV-3 ovarian = system: SK-OV-3 ovarian
IGROV1 ovarian = system: IGROV1 ovarian
OVCAR-3 ovarian = system: OVCAR-3 ovarian
HS 578T breast = system: HS 578T breast
NCI/ADR-RES ovarian = system: NCI/ADR-RES ovarian

Structure (SMILES)	growth (RPMI-8226 leukemia)	growth (OVCAR-8 ovarian)	growth (OVCAR-5 ovarian)	growth (OVCAR-4 ovarian)	growth (SK-OV-3 ovarian)	growth (IGROV1 ovarian)	growth (OVCAR-3 ovarian)	growth (HS 578T breast)	growth (NCI/ADR-RES ovarian)
CN1CCN(c2ccc(Nc3nc(NCCCNC(=O)c4ccc(Cl)cc4)c4sccc4n3)cc2)CC1	48.5%	67.9%	90.8%	70.6%	103%	88.3%	109%	78.8%	91.6%
CCOC(=O)C1NN(c2ccc(S(N)(=O)=O)cc2)c2nc3nc(-c4cccs4)cc(-c4cccs4)c3c(=O)n21 (centres undefined)	77.9%	86.7%	100%	70.2%	93.6%	104%	89.9%	8.11% (active)	88.6%
CC(=C(c1ccc(OCCCN(C)C)cc1)c1ccc(OCCCN(C)C)cc1)c1ccccc1	-54.4% (active)	-72.7% (active)	-98.5% (active)	-96.9% (active)	-90.3% (active)	-95% (active)	-93.6% (active)	-71.2% (active)	-98.1% (active)
COC[C@@H](CC(C)C)N=C1NC(=O)/C(=C/c2ccc3ncsc3c2)N1	4.92% (active)	13.7%	-21.7% (active)	40.4%	-0.203% (active)	8.22% (active)	-38.4% (active)	11.6%	9.71% (active)
O=C(COc1ccc(NC(=O)Nc2ccc(Cl)cc2)cc1)N=Nc1c(O)[nH]c2ccc([N+](=O)[O-])cc12	22.3%	16.1%	69.4%	-11.6% (active)	85.2%	79.5%	-55.9% (active)	13.7%	92.6%
O=C1Nc2cc(Cl)ccc2/C1=C/c1cccc(OCc2ccc(Br)cc2F)c1	-20.1% (active)	-15.8% (active)	30.2%	39.1%	40.7%	20.2%	-39% (active)	-10.1% (active)	-35.1% (active)
Cc1ccc(-c2nc3ccc(C(=O)N=Nc4c(O)[nH]c5ccc(Br)cc45)cc3[nH]2)cc1	49.6%	39.9%	62.8%	45.7%	96.1%	87.4%	49.4%	94.1%	99.7%
O=C(c1ccc(Cl)cc1)C1[C@H](c2ccccc2Br)[C@@H](c2ccccc2)NC12C(=O)Nc1ccc(Br)cc12 (some centres undefined)	7% (active)	13.7%	19.2%	23.2%	36.2%	21.2%	-8.88% (active)	12%	-67% (active)
C[C@H]1[C@H](C)CC[C@]2(COC(=O)CCC(=O)NCC#CCN3CCNCC3)CC[C@]3(C)C(=CC[C@@H]4[C@@]5(C)CCCNC(C)(C)[C@@H]5CC[C@]43C)[C@H]12	-22.9% (active)	69%	53.8%	66.1%	51.4%	44.3%	75.6%	60.8%	66.9%
CCC(C)S(=O)(=O)c1oc(-c2ccc(C)cc2)nc1S(=O)(=O)c1ccccc1 (centres undefined)	-44.5% (active)	-65.8% (active)	-91.3% (active)	-83.7% (active)	65.5%	-92.9% (active)	-81.1% (active)	-12.1% (active)	-55.2% (active)
COC(=O)CC1CC1C1Cc2c(nc(N(C)S(C)(=O)=O)nc2C(C)C)-c2ccc(F)cc21 (centres undefined)	46%	80.6%	90%	82.3%	106%	81.4%	97.5%	84.6%	71.8%
